KCNQ2 block: inhibitors of rat KCNQ2 potassium channel. O88943. CHO-K1 KCNQ2, FluxOR thallium flux, 20 min; active compounds read low. B-score at 10 µM. actives 1.1% (n = 310,000);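 active = fluorescence ratio B-score at most minus 3 library SDs, with starting brightness B-score within 2 library SDs, cut at about -5.5 in these data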
KCNQ2 enhance: potentiators of rat KCNQ2 potassium channel. CHO-K1 KCNQ2, FluxOR thallium flux fluorescence; active compounds read high. B-score at 10 µM. actives 0.54% (n = 310,000). AID 2239. O88943;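 active = fluorescence ratio B-score at least 3 SD of library B-scores, with initial fluorescence B-score within 3 of them, cut at about 5.3 in these data; same plate scores as AID 2156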;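 note: B-score of peak minus minimum over baseline fluorescence ratio after K+ and Tl+ stimulus; positive B-score means potentiation of KCNQ2 with more thallium influx and brighter signal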
An asterisk follows results filed as active; i = inactive; . = no result given. A selection: hits, their analogues and other compounds. The true share with any hit is near 1.6%.

SMILES	KCNQ2 block	KCNQ2 enhance
N=c1n(CCN2CCCCC2)c2ccccc2n1CC(O)COc1ccccc1 (stereo not drawn)	i	.
CCOC(=O)C1=C(c2ccccc2)N(C)C(=O)NC1c1ccc(OC(F)F)c(OC)c1 (stereo not drawn)	-5.56*	-5.56
CN(Cc1cccc(C(F)(F)F)c1)C(=O)C1CCC(=O)N(CC2CCCCC2)C1 (stereo not drawn)	i	.
CCN(CC)C(=O)C(=O)c1cn(CCOc2ccccc2)c2ccccc12	-7.35*	-7.35
Cc1ccc(SCc2c(-c3ccccc3)nn(C)c2Cl)cc1	i	.
CCOC(=O)c1ccc(NC(=O)COc2ccc(S(=O)(=O)NC(C)CC)cc2)cc1 (stereo not drawn)	i	1.04
COc1ccc(-c2csc3ncnc(N4CCN(S(=O)(=O)c5cccs5)CC4)c23)cc1	i	.
CN(C)S(=O)(=O)c1cccc(NC(=O)CO/N=C(\N)c2ccccc2)c1	i	2.06
CC1CCN(CC(=O)N2c3ccccc3CC2C)CC1 (stereo not drawn)	i	0.66
Cc1ccccc1Nc1nc(N)nc(CCl)n1	i	.
C=CCOc1c(Br)cc(CNc2ccc(NC(=O)C(C)C)cc2)cc1OCC	i	8.32*
Cc1ccc(-c2cc(-c3ccc(C)o3)nc(N)c2C#N)cc1	i	.
Cc1cc(C)c2nc(NCCCNC(=S)NCCCN(C)C)c(C#N)cc2c1	-7.29*	-7.29
CCn1c(SCc2nc3ccccc3s2)nnc1-c1ccccc1	i	.
C/C(N)=C(/C#N)C(=O)CSc1nc2ccccc2c(=O)n1Cc1ccc(C)cc1	i	.
COc1ccc(N=Cc2cccc(C)c2O)cc1Cl	i	0.04
CN1CCN(NC(=O)c2cccc(Br)c2)CC1	i	0.98
N#CC1=C(N)N=C(SCc2cccc3ccccc23)C(C(N)=O)C12CCCCC2 (stereo not drawn)	i	.
CCOC(=O)C1CCN(c2ccccc2CN2CCN(c3ccccc3OCC)CC2)CC1	-7.18*	-7.18
COCCN1CCN(C(=O)c2ccc3oc(CCc4ccccc4)nc3c2)CC1	i	0.37
CCC(C)NCCOCCOc1ccc(Cl)c2ccccc12 (stereo not drawn)	i	0.24
CCOc1ccc(NC(=O)c2ccccc2OCC(=O)c2ccccc2)cc1	i	0.53
COc1cc(C(=O)N/C(=C/c2ccc(F)cc2)C(=O)NC(C(=O)O)c2ccccc2)cc(OC)c1OC (stereo not drawn)	i	.
NC(=O)CSc1nccn1Cc1ccccc1	i	0.31
CC1=C(/C=C/C(C)=C/C=C/C(C)=C\C(=O)O)C(C)(C)CCC1	-7.71*	-7.71
SMILES	KCNQ2 block	KCNQ2 enhance
COc1ccc(CNc2nc(NCc3ccc(OC)cc3)n(C(C)=O)n2)cc1	i	.
CCCCC1(Cc2cccc([N+](=O)[O-])c2)C(=O)N(c2ccccc2)N(c2ccccc2)C1=O	-6.93*	-6.93
CCOC(=O)C1(CC2CC2)CCN(C(=O)c2cccnc2C)CC1	-6.44*	-6.44
O=C(CSc1nc(C2CC2)nc2ccccc12)N1c2ccccc2Sc2ccccc21	-6.1*	-6.1
O=C(CCCN1C(=O)c2ccccc2C1=O)NCCc1ccc(OC(F)F)cc1	i	.
CC1CC(=O)N(CC(=O)Nc2ccccc2F)c2ccccc2S1(=O)=O (stereo not drawn)	i	.
O=S(=O)(O)c1nc2ccccc2[nH]1	i	.
CC1C/C(=N\NC(=S)NC(C)C)CC(C)(C)C1 (stereo not drawn)	i	.
Cc1ccc(C(=O)COC(=O)C2C3C=CC(C3)C2C(=O)OCC(=O)c2ccc(C)c(C)c2)cc1C (stereo not drawn)	-7.48*	-7.48
CCCC1=Nc2cc(C(=O)N3CCN(c4ccccn4)CC3)ccc2Sc2ccc(C)cc21	-5.65*	-5.65
COc1cccc(CNc2cccc3cccnc23)c1O	i	.
COc1c(F)c(F)c(C(=O)O)c(Nc2ccc(C)cc2C)c1F	i	.
CN(C)CCNc1ncnc2c1sc1nc(-c3ccccc3)c3c(c12)CCCC3	-7.77*	-7.77
COc1ccc(Oc2ccc(C(F)(F)F)cc2NC(=O)c2ccc(F)cc2)cc1	i	.
Cc1ccc(C)c(S(=O)(=O)NCC(c2ccco2)N2CCc3ccccc3C2)c1 (stereo not drawn)	i	.
C=CCn1c(C)cc(C(=O)CSc2nc3ccccc3[nH]2)c1C	-7.47*	-7.47
CCOC(=O)CCc1c(C)nc2c(c(C)nn2-c2ccc(C)cc2)c1C	i	0.53
COc1ccc(C=C(c2nc3ccccc3s2)c2nc3ccccc3s2)cc1O	i	.
Cc1cc(Br)ccc1NC(=O)CSc1nnc(CN2CCOCC2)n1C	i	1.06

Assay outcomes: PubChem, Johns Hopkins Ion Channel Center
